USP28 inh = blocks human USP28 ubiquitin-rhodamine cleavage; 3% of 47,000 active; purified USP28, Ub-rhodamine cleavage fluorescence, 30 min; inhibition, % at 25 µM
Target sequence (Q96RU2 whole entry, looked up): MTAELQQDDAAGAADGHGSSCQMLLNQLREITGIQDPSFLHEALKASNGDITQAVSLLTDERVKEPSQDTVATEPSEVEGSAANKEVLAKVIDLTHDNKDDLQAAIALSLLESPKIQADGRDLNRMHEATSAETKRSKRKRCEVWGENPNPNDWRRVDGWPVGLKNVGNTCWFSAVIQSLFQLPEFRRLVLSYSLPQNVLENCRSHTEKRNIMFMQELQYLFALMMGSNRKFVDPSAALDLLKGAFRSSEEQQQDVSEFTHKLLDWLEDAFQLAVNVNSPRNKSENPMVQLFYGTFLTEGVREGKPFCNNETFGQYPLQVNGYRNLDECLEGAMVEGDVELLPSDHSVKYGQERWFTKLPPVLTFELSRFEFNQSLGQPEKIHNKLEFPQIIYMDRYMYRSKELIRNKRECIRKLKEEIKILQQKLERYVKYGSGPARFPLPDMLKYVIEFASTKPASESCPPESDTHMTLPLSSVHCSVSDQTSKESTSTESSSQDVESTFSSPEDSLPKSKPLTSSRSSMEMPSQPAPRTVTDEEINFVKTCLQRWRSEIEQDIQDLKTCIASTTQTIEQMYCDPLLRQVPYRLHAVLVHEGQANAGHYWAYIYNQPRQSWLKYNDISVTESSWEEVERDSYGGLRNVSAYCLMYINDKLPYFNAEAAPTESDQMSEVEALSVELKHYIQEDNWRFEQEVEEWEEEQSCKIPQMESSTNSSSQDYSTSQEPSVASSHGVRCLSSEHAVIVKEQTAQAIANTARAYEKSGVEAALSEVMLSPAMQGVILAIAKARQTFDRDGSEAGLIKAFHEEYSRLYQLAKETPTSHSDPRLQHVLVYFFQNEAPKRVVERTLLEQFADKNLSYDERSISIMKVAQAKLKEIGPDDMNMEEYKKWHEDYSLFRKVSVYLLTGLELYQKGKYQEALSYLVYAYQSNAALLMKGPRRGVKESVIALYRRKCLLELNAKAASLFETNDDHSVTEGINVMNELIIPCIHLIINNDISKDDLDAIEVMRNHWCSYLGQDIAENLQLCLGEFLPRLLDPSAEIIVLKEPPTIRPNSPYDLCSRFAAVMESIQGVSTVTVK
USP30 block = inhibitors of human USP30 deubiquitinase | 5.3% of 47,000 active | inhibition, % at 25 µM | AID 1645860 | purified USP30, Ub-rhodamine cleavage fluorescence
OTUD3 inh = inhibitors of human OTUD3 deubiquitinase. Q5T2D3. purified OTUD3, Ub-rhodamine fluorescence, 2 h. inhibition, % at 25 µM. 0.7% of 47,000 active. AID 1645858
USP17 inh = blocks human USP17 ubiquitin-rhodamine cleavage; A8MUK1; purified USP17, Ub-rhodamine cleavage fluorescence, 3 h; inhibition, % at 50 µM; 6.5% of 47,000 active; AID 1645855
Starred values were filed as active, the others as inactive. In the library only some 11% were active in any assay of this set; here they are far more common. No stated cut-off is given here; in the data, active means inhibition above about 30%; inactive means the rest.

Screening Cc1ccc(N(C)S(=O)(=O)c2cccc(C(=O)OCC(=O)c3ccc(-c4ccccc4)cc3)c2)cc1 returned USP28 inh -58.5, USP30 block -189.2, OTUD3 inh -50.1 and USP17 inh -11.2.
`O=C(COC(=O)c1ccccc1OCc1ccccc1)Nc1ccc(Cl)cc1` gave USP28 inh 36.2*, USP30 block 34.4*, OTUD3 inh 12.8 and USP17 inh 21.0.
`CCOc1ncccc1C(=O)Nc1ccc(S(=O)(=O)Nc2cc(C)nc(C)n2)cc1` gave USP28 inh -2.1, USP30 block -15.6, OTUD3 inh -3.1 and USP17 inh -12.3.
For COc1ccc(Nc2nnc(Cc3ccc(Cl)cc3)c(=O)[nH]2)cc1 the results were USP28 inh -8.5, USP30 block 4.4, OTUD3 inh 3.3 and USP17 inh -3.5.
Screening Oc1ccc2c3c1[C@@H](O)C1OC1[C@]31Oc3cccc4c3[C@](C=C[C@@H]4O)(O2)O1 (stereo partly drawn) returned USP28 inh 4.4, USP30 block -54.2, OTUD3 inh -7.3 and USP17 inh 46.3*.
COc1ccc(-c2cc(-c3ccccc3)nc(SCC(N)=O)c2C#N)cc1OC was read as USP28 inh -9.8, USP30 block -7.1, OTUD3 inh -14.0 and USP17 inh 75.1*.
`Cc1cc(C(=O)Cc2ccccn2)c(O)cc1O` gave USP28 inh -3.6, USP30 block -3.0, OTUD3 inh 0.0 and USP17 inh 4.9.
CC(=O)N1CCCCCC1C1CCN(c2cccc(F)c2C#N)CC1 (stereo not drawn) was read as USP28 inh -67.9, USP30 block -2.4, OTUD3 inh -1.4 and USP17 inh -5.4.
Screening N#Cc1c(-c2ccc(Cl)cc2)cc(-c2cccs2)nc1N returned USP28 inh 27.3, USP30 block -7.9, OTUD3 inh -0.8 and USP17 inh 38.2*.
`Cc1ccc(C(=O)CCC(=O)OCC(=O)c2ccc3[nH]c(=O)[nH]c3c2)cc1` gave USP28 inh 52.0*, USP30 block 34.4*, OTUD3 inh 20.3 and USP17 inh 54.7*.
Screening O=C(NC1CCCCC1)c1nc(Cn2cnc3ccccc3c2=O)no1 returned USP28 inh -0.8, USP30 block 0.3, OTUD3 inh 1.2 and USP17 inh 14.4.
Screening COc1cc2ccccc2cc1C(=O)Nc1cccc(C)c1C returned OTUD3 inh 5.4 and USP17 inh 56.9*.
Screening Cc1ccccc1C1CC(=O)Nc2c1c(C)nn2-c1ccc2nnc(C)n2n1 (stereo not drawn) returned USP28 inh 18.4, USP30 block 29.4, OTUD3 inh 13.8 and USP17 inh 11.1.
`COC(=O)C(Cc1ccccc1)NC(=O)CSc1nc2ccc(Cl)cc2[nH]1` (stereo not drawn) gave USP28 inh 0.4, USP30 block -24.3, OTUD3 inh -12.6 and USP17 inh 6.7.
For Cc1ccnc(SCc2cc(=O)n3[nH]c(C)c(-c4ccccc4)c3n2)n1 the results were USP28 inh -4.4, USP30 block 10.2, OTUD3 inh -3.3 and USP17 inh -15.1.
Screening CCCCOC(=O)c1ccc(N2C(=O)C3C(C2=O)C2c4ccccc4C=CN2C3C(=O)c2ccco2)cc1 (stereo not drawn) returned USP28 inh -143.4, USP30 block inactive, OTUD3 inh -105.2 and USP17 inh -71.4.
O=C(CCc1nnc2ccc(N3CCCCC3)nn12)N1CCOCC1 was read as USP28 inh -11.3, USP30 block -1.4, OTUD3 inh -13.1 and USP17 inh -11.8.
C/C=C\C=C\[C@@H]1O[C@](O)([C@H](CC)C(=O)NC/C=C/C=C(\C)[C@@H](OC)[C@@H](C)[C@@H]2O[C@H](/C=C/C=C/C=C(\C)C(=O)c3c(O)cc[nH]c3=O)C(O)C2O)[C@H](O)[C@H](O)C1(C)C (stereo partly drawn) was read as USP28 inh -37.8, USP30 block -98.8, OTUD3 inh -29.3 and USP17 inh -78.3.
Cc1cccc(C(=O)NC(NC(=O)c2cccc(C)c2)c2ccccc2F)c1 was read as USP28 inh 16.4, USP30 block 43.0* and OTUD3 inh 22.4.
Screening O=S(=O)(c1ccccc1OC(F)(F)F)N1CCN(c2ccnc3cc(Cl)ccc23)CC1 returned USP28 inh 1.2, USP30 block -12.9, OTUD3 inh -1.6 and USP17 inh -10.2.
`CCn1c2ccccc2c2cc(NC(=O)CNCC3CCCO3)ccc21` (stereo not drawn) gave USP28 inh 27.2, USP30 block -41.7, OTUD3 inh -4.0 and USP17 inh 4.5.
CCC(=O)Nc1ccc(-n2cnc(C(=O)N3CCCCC3)c2)nc1 was read as USP28 inh -2.4, USP30 block 6.9 and OTUD3 inh -3.1.
Cc1ccc(-c2cc(CC3(C(=O)N(C)C)CCCN(C(=O)C4CC4)C3)on2)cc1 (stereo not drawn) was read as USP28 inh 5.2, USP30 block 11.3, OTUD3 inh 13.7 and USP17 inh 1.6.
O=C(C[C@@H]1CCN2C[C@@H]1CCCOc1ccccc1CN(C(=O)Nc1ccccc1)CC2=O)N1CCOCC1 was read as USP28 inh 73.7*, USP30 block 79.4*, OTUD3 inh -8.1 and USP17 inh 75.0*.
For O=C(COC(=O)C1(c2ccc(Cl)cc2)CCCC1)Nc1ccc2c(c1)OCO2 the results were USP28 inh 19.5, USP30 block 47.8*, OTUD3 inh 28.7 and USP17 inh 7.5.
`O=C(c1ccc(C(F)(F)F)cc1)N1CCN(Cc2nncn2C2CCCCC2)CC1` gave USP28 inh 11.8, USP30 block 24.3, OTUD3 inh 6.5 and USP17 inh 2.3.
COc1ccc(CNC(=O)CCn2c(=O)c3sccc3n(Cc3ccccc3C#N)c2=O)cc1 was read as USP28 inh 16.3, USP30 block 56.0*, OTUD3 inh 13.1 and USP17 inh 55.0*.
Screening CCOCC(=O)N1C[C@@H]2CCN(c3cccnc3)C[C@@H]2C1 returned USP28 inh -9.1, USP30 block -56.0, OTUD3 inh -0.2 and USP17 inh -11.9.
Screening O=C(NCc1cccc(Cl)c1)c1sc2ncccc2c1-n1cccc1 returned USP28 inh 31.5*, USP30 block -56.7, OTUD3 inh 1.7 and USP17 inh 16.4.
`Cc1cccc(C(=O)NCc2noc(-c3ccccc3)n2)c1C` gave USP28 inh -10.8, USP30 block -9.7 and OTUD3 inh -6.7.
`CSc1ccc(CNC(=O)Cc2c(C)n[nH]c2C)cc1` gave USP28 inh 8.0, USP30 block 34.2*, OTUD3 inh 11.9 and USP17 inh 15.4.
For COCCn1c(C(=O)Nc2ccc(C(C)=O)cc2)cc2c(=O)n(C)c(=O)n(C)c21 the results were USP28 inh 0.0, USP30 block -8.7, OTUD3 inh 4.3 and USP17 inh 0.0.
`Cc1ccc(C(C)C)c(OCC(=O)Nc2ccc(S(=O)(=O)Nc3cc(C)nc(C)n3)cc2)c1` gave USP28 inh 2.3, USP30 block 0.8, OTUD3 inh -0.6 and USP17 inh 8.9.
COCC1CC2(CCN(Cc3ccco3)CC2)CN1c1ncccn1 (stereo not drawn) was read as USP28 inh -10.7, USP30 block -15.3, OTUD3 inh -3.5 and USP17 inh -17.9.
COc1cccc(N2CC(C)Cn3c2nc2c3c(=O)n(CC(=O)OCc3ccccc3)c(=O)n2C)c1 (stereo not drawn) was read as USP28 inh 20.5, USP30 block 38.5*, OTUD3 inh 17.8 and USP17 inh 2.2.
`O=C(Nc1ccc2c(c1)OCCO2)Nc1ccc2nc3n(c(=O)c2c1)CCCC3` gave USP28 inh 68.2*, USP30 block 3.7, OTUD3 inh -1.6 and USP17 inh 31.8*.

Source: PubChem (Buhrlage Lab, Dana-Farber Cancer Institute and Novartis Institutes for BioMedical Research (Cambridge, Mass))
